High-throughput results from PubChem BioAssay.
S1P4 antagonist: human S1P4 receptor antagonism. S1P4-expressing cells, antagonist mode, reporter read-out. inhibition, % at 4.98 µM. 0.26% of 220,000 active; in the data active = inhibition above about 29%
Target sequence (O95977 whole entry, looked up): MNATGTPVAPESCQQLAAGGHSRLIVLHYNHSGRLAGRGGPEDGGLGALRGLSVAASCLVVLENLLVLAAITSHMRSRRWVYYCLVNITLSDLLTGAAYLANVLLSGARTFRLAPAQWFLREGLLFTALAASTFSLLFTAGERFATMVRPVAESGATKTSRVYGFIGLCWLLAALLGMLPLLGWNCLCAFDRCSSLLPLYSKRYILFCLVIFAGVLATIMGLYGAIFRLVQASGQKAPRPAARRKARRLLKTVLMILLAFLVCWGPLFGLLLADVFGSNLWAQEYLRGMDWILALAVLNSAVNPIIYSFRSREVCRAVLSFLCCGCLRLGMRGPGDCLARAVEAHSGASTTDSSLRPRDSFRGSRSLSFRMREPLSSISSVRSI
Cl transport mod: KCC2 (human) Cl- transport modulation; Q9H2X9; KCC2 cells, thallium flux FluoZin-2 fluorescence; AID 1456; B-score of Tl+ flux slope (higher = more flux/activation; lower = inhibition) at 10 µM; 2.2% of 190,000 active;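 active = thallium flux slope and its plate-corrected score both differing from the plate sample mean at a set confidence after two filtering rounds, in either direction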;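 note: slope of fluorescence scaled to starting intensity during 10 to 20 s after thallium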
S1P4 agonist: human S1P4 receptor agonism. O95977. S1P4-expressing cell line, agonist reporter assay. activation, % at 4.98 µM. 0.35% of 220,000 active. AID 1509; in the data active = activation above about 11%
S1P3 antagonist: antagonists of human S1P3 receptor; Q99500; CHO S1P3 NFAT-BLA reporter, FRET fluorescence, antagonist mode; inhibition, % at 4.98 µM; 0.27% of 170,000 active; AID 485;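 active = inhibition above the plate cutoff, the mean inhibition of test wells on that plate plus 3 SD, cut at about 28% in these data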;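 note: cells challenged with S1P at its EC80 of 0.8 µM; blue over green emission ratio from cleaved BLA substrate after 4 h stimulation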
RAM inhibit: blocks the yeast RAM network | S. cerevisiae dse1pr::URA3 reporter, 5-FOA growth OD615, 2 d; analog-sensitive cbk1-as2 kinase mutant strain | inhibition, % at 50 µM | 1.8% of 190,000 active | AID 868;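 active = inhibition above a set limit, 3 SD over mean compound inhibition, cut at about 8.4% in these data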;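 note: inhibition rescues growth on 5-FOA so higher OD means more RAM inhibition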
ROMK primary: modulators of human ROMK potassium channel | Tet-inducible ROMK, thallium flux fluorescence; actives lie on both sides | B-score at 10 µM | P48048 | 2% of 130,000 active;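 active = signal ratio slope over the read window, or its plate-corrected B-score, at least 3 SD from the plate mean, either direction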;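 note: B-score of the F/F0 ratio slope over 7 to 12 s after thallium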
Target sequence (P48048 whole entry, looked up): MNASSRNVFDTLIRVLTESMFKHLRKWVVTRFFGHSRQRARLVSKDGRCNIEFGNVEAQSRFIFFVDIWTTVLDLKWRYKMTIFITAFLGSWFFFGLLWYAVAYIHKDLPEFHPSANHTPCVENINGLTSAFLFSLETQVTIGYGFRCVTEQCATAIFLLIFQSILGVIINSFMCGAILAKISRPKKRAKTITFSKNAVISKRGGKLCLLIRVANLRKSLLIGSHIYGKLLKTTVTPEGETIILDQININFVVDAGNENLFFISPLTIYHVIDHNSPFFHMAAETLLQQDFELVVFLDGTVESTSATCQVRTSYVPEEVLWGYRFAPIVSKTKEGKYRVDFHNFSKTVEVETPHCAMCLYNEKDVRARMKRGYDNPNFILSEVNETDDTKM
KCC2 secondary: confirmation of human KCC2 transport modulators. shares compounds with Cl transport mod. HEK293-KCC2, thallium flux, FluoZin2 fluorescence; stronger effect = higher value. normalised thallium flux (F/F0 slope) at 10 µM. 15% of 3,700 active;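 active = thallium flux slope above the same plate's solvent-only control mean plus 3 SD; inconclusive = the two replicate wells disagree; inactive = no significant difference from solvent-only control wells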
KCC2 bumet counter: thallium flux persisting under bumetanide in KCC2 cells, counter-screen secondary assay; shares compounds with Cl transport mod; HEK293-KCC2 + bumetanide/ouabain, thallium flux FluoZin2; stronger effect = higher value; normalized thallium flux at 10 µM; 49% of 3,700 active;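 active = thallium entry rate above the same plate's blocked-transporter control wells by more than 3 SD; inconclusive = the two repeat wells disagree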;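 note: raw slope of fluorescence over initial fluorescence between 10 and 20 s after thallium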
KCC2 sec2: KCC2 (human) modulation, second secondary assay; shares compounds with Cl transport mod; HEK293-KCC2, thallium flux FluoZin2 fluorescence; actives lie on both sides; F/F0 rise rate, 10–20 s post-thallium; normalized thallium flux at 10 µM; 23% of 3,700 active; AID 1715;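 active = thallium flux slope more than 3 SD above or below the plate's solvent-only control mean, mostly below; inconclusive = the two repeat wells disagreed; inactive = no significant shift from solvent-only controls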
HEK counter1: parental HEK flux effect, counter-screen. shares compounds with Cl transport mod. HEK293 parental cells, thallium flux FluoZin2, ouabain; baseline-ratio fluorescence slope, 10–20 s after thallium. thallium flux rate (normalised fluorescence) at 10 µM. 46% of 3,700 active;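 active = thallium flux rate significantly above the same plate's solvent-only control wells, beyond their mean plus 3 SD; inconclusive = the two replicate wells gave conflicting results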
KCC2 retest ouab: KCC2 (human) modulation, ouabain retest. shares compounds with Cl transport mod. HEK293-KCC2, thallium flux FluoZin2 fluorescence; bidirectional: low = inhibitor, high = activator. raw Tl+ flux slope (below DMSO = inhibition, above = activation) at 10 µM. 48% of 3,700 active. AID 1717;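 active = thallium flux slope beyond 3 SD from same-plate DMSO control mean in most replicates, usually higher, sometimes lower; inconclusive = repeat tests gave conflicting results; inactive = no significant difference from controls in most replicates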;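 note: slope of initial-normalized fluorescence between seconds 10 and 20 after thallium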
HEK counter2: parental HEK flux effect, counter-screen 2; shares compounds with Cl transport mod; 33% of 3,700 active; HEK293 parental, thallium flux FluoZin-2 fluorescence slope; thallium flux slope at 10 µM;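 active = thallium flux slope above the same plate's solvent-control mean plus 3 SD in both duplicate wells; inconclusive = duplicate wells that disagreed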;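 note: run without ouabain in cells lacking the KCC2 cotransporter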
Large screens that a line does not name were inactive (follow-up assays come after a bar, where shown). This is a sample that favours compounds with a hit; in the whole collection about 5.1% have one here.

O=C(NCc1nc(-c2ccccc2)cs1)c1ccccc1	Cl transport mod -4.27 | KCC2 secondary inactive | KCC2 bumet counter inconclusive | KCC2 sec2 0.0219 | HEK counter1 inactive | KCC2 retest ouab inconclusive | HEK counter2 inactive
Cc1ccc(NC(=S)NC(=O)c2c(-c3ccccc3Cl)noc2C)cc1	Cl transport mod 5.4 (no result: S1P3 antagonist, ROMK primary) | KCC2 secondary inactive | KCC2 bumet counter 0.035 | KCC2 sec2 inactive | HEK counter1 0.015 | KCC2 retest ouab 0.037 | HEK counter2 inconclusive
CC1(c2nnc(-c3ccncc3)o2)CC(c2ccc([N+](=O)[O-])cc2)=NO1 (stereo unspecified)	none (no result: S1P4 antagonist, S1P4 agonist, S1P3 antagonist, RAM inhibit, ROMK primary)
CCOC(=O)c1ccc(Nc2c(OCC)c(=O)c2=O)cc1	none (no result: RAM inhibit)
CCCCCc1n[nH]c2c1CCCC2	none (no result: RAM inhibit, ROMK primary)
FC(F)(F)c1ccc(Cl)c(NC(=S)NC2CC2)c1	Cl transport mod 4.17 | KCC2 secondary inactive | KCC2 bumet counter inactive | KCC2 sec2 inactive | HEK counter1 inactive | KCC2 retest ouab inactive | HEK counter2 inactive
CC1(C)CC(CCNS(=O)(=O)c2ccccc2)(c2ccccc2)CCO1 (stereo unspecified)	none
COc1ccc(Nc2nc(-c3ccccc3)c(C(=O)Nc3cccnc3)s2)cc1	none
O=C(NCc1ccco1)C(c1ccccc1)N(C(=O)Cc1cccs1)c1ccccc1F (stereo unspecified)	none (no result: S1P3 antagonist, ROMK primary)
Cc1ccc(C)c(NC(=S)N/N=C/C(C)c2ccccc2)c1 (stereo unspecified)	Cl transport mod 25.3 (no result: ROMK primary) | KCC2 secondary inactive | KCC2 bumet counter 0.0244 | KCC2 sec2 inactive | HEK counter1 inconclusive | KCC2 retest ouab inconclusive | HEK counter2 inactive
COc1ccc(S(=O)(=O)N2CCC(C(=O)N3CCc4ccccc4C3)CC2)cc1C	Cl transport mod -3.5 (no result: S1P3 antagonist) | KCC2 secondary inactive | KCC2 bumet counter inactive | KCC2 sec2 0.024 | HEK counter1 inactive | KCC2 retest ouab 0.015 | HEK counter2 inactive
C/C(=C\C(=O)c1sccc1Cl)N(C)C	none
O=C(COC(=O)c1cc(-c2ccccc2)nc2ccccc12)NCC1CCCO1 (stereo unspecified)	none
CC1=C(C(=O)OCc2ccccc2)C(c2cccnc2)n2ncnc2N1 (stereo unspecified)	none (no result: Cl transport mod)
Cc1ccc(/C=C/C(=O)N(Cc2cccs2)C2CCS(=O)(=O)C2)cc1 (stereo unspecified)	none (no result: RAM inhibit, ROMK primary)
N#CC1=C(N)NC(SCc2ccc(F)cc2)=C(C#N)C12CCCCC2	none (no result: S1P3 antagonist) | KCC2 secondary inactive | KCC2 bumet counter inactive | KCC2 sec2 0.024 | HEK counter1 inconclusive | KCC2 retest ouab inconclusive | HEK counter2 inactive
CC(C)(C)c1cc(C(=O)Nc2ccccc2)ccn1	none (no result: S1P3 antagonist)
O=S(=O)(NCc1csc(-c2ccccc2)n1)c1ccc(Cl)s1	Cl transport mod -5.7 (no result: ROMK primary) | KCC2 secondary inactive | KCC2 bumet counter 0.014 | KCC2 sec2 0.022 | HEK counter1 inactive | KCC2 retest ouab 0.016 | HEK counter2 inconclusive
N#Cc1c(-c2ccccc2)nc(SCc2nc(N)nc(N3CCCCC3)n2)[nH]c1=O	Cl transport mod -2.7 (no result: ROMK primary) | KCC2 secondary inconclusive | KCC2 bumet counter inactive | KCC2 sec2 0.025 | HEK counter1 0.0059 | KCC2 retest ouab 0.012 | HEK counter2 inconclusive
O=C(C1CCC(CNc2nc(=S)[nH]c3ccccc23)CC1)N1CCN(c2ccc(F)cc2)CC1 (stereo unspecified)	Cl transport mod -7.52 | KCC2 secondary inactive | KCC2 bumet counter inactive | KCC2 sec2 0.022 | HEK counter1 0.006 | KCC2 retest ouab 0.0104 | HEK counter2 inactive
O=C(N/N=C/c1cc(Br)cc(Br)c1O)c1ccncc1	Cl transport mod -4.52 (no result: ROMK primary) | KCC2 secondary inactive | KCC2 bumet counter 0.000551 | KCC2 sec2 0.0171 | HEK counter1 0.00277 | KCC2 retest ouab 0.0078 | HEK counter2 0.00456
CC(C)(C)OC(=O)NNC(=O)Nc1ccccc1C(F)(F)F	none (no result: ROMK primary)
COc1ccc(-c2nc(C#N)c(N3CCN(c4ccccc4)CC3)o2)cc1	none (no result: ROMK primary)
CC(/C=C/c1ccccc1)=N\NC(=O)c1ccc(Br)cc1	Cl transport mod 8.2 | KCC2 secondary 0.022 | KCC2 bumet counter 0.028 | KCC2 sec2 inactive | HEK counter1 0.016 | KCC2 retest ouab inactive | HEK counter2 0.018
O=C(N/N=C/c1ccccn1)c1cc(-c2ccc(Br)cc2)nc2ccccc12	Cl transport mod 9.4 (no result: RAM inhibit, ROMK primary) | KCC2 secondary inactive | KCC2 bumet counter 0.025 | KCC2 sec2 inactive | HEK counter1 inconclusive | KCC2 retest ouab inconclusive | HEK counter2 inconclusive
S=C(NCc1cccnc1)Nc1ccc(Oc2ccccc2)cc1	Cl transport mod -3.89 | KCC2 secondary inactive | KCC2 bumet counter inactive | KCC2 sec2 0.0224 | HEK counter1 inactive | KCC2 retest ouab inconclusive | HEK counter2 inactive
CCOC(=O)c1c(NS(C)(=O)=O)sc2c1CCC(C)C2 (stereo unspecified)	Cl transport mod 23 | KCC2 secondary 0.02 | KCC2 bumet counter 0.059 | KCC2 sec2 inactive | HEK counter1 0.028 | KCC2 retest ouab 0.052 | HEK counter2 0.014
COc1ccc(N2CCN(C(=O)C3CCC(Cn4c(=S)[nH]c5ccccc5c4=O)CC3)CC2)cc1 (stereo unspecified)	Cl transport mod 2.8 (no result: S1P3 antagonist, ROMK primary) | KCC2 secondary inactive | KCC2 bumet counter 0.014 | KCC2 sec2 inactive | HEK counter1 0.014 | KCC2 retest ouab inconclusive | HEK counter2 0.015
Cc1cc(C)c(C#N)c(Oc2ccc(O)cc2)n1	none (no result: ROMK primary)
CC(C)c1ccc(N=C(N)N=C(N)N)cc1	none
CC1CC(C)CN(C(=O)CCCn2c(=S)[nH]c3ccccc3c2=O)C1 (stereo unspecified)	Cl transport mod 5.4 | KCC2 secondary inactive | KCC2 bumet counter 0.029 | KCC2 sec2 inactive | HEK counter1 0.011 | KCC2 retest ouab inconclusive | HEK counter2 inconclusive
CC(=O)Oc1ccc2c(=O)c(/C=N/c3cc(=O)[nH]c(=S)[nH]3)coc2c1	none (no result: RAM inhibit, ROMK primary)
